Assay outcomes from PubChem BioAssay.
Sampled rows, rich in hits. Any-hit rate of the full collection: about 3.6%.
AmpC inh no detg: inhibitors of E. coli AmpC beta-lactamase without detergent | 330,000 tested, 0.52% active | AID 485341 | AmpC nitrocefin hydrolysis, absorbance 480 nm, 0.0001% Triton | P00811 | Potency, µM (titrated, usually from 57.1 µM), inactives show at the top dose activity change, negative = inhibition, actives largely listed as inhibitors;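 further: plate controls were no compound for no effect and no enzyme for full effect; nearly all actives have a fitted effect of over 20% in size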
Target sequence (P00811 whole entry, looked up): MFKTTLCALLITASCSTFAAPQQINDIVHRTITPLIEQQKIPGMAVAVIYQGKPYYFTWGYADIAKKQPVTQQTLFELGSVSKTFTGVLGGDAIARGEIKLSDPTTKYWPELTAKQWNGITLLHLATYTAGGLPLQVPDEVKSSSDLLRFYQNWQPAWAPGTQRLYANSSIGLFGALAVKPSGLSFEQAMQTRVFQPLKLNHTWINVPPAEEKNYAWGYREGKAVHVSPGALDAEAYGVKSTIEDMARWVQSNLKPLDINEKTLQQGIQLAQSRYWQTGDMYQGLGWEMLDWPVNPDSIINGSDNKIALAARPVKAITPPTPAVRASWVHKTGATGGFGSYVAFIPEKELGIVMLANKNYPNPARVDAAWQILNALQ
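AmpC (5.3 nM in the dispensed reagent) in 20 mM phosphate pH 7.0 with 0.01% (detergent screen) or 0.0001% Triton X-100 was preincubated with compounds for 15 min at room temperature. Nitrocefin was then added from an 800 uM solution, and hydrolysis was followed at 480 nm.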
FBPA Giardia inh: Giardia lamblia aldolase inhibition | A8B2U2 | purified Giardia FBPA | Potency, µM (series often up to 59.6 µM), for the others: top-dose activity, negative = inhibition, hits mostly inhibitors | 290,000 tested, 0.71% active; further: nearly all actives have a fitted effect of over 55% in size
Target sequence (A8B2U2 whole entry, looked up): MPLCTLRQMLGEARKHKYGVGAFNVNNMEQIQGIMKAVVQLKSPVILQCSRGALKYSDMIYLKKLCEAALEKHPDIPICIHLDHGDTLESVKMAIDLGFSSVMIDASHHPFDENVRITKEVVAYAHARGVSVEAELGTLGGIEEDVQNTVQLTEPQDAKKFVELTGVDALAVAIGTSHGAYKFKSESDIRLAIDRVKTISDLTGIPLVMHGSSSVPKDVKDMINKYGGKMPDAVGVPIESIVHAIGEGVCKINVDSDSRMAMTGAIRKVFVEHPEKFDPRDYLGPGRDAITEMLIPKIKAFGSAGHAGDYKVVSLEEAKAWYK
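Giardia FBPA (40 nM reagent) was preincubated 10 min at RT with compound (up to 57.5 uM final), then substrate plus GAPDH/TPI/NAD/arsenate coupling system with diaphorase/resazurin was added; resorufin fluorescence (525/598 nm) was read after 20 min.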
Sm TGR inh: blocks Schistosoma mansoni thioredoxin glutathione reductase; purified TGR, DTNB reduction, TNB absorbance 405 nm; Potency, µM (series often up to 114 µM), inactives show at the top dose activity change, negative = inhibition, actives largely listed as inhibitors; 360,000 tested, 3% active; further: nearly all actives have a fitted effect of over 60% in size
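First, TGR (20 nM dispensed) and NADPH were mixed with compound. Second, a 15 min room-temperature incubation followed. Third, further NADPH and then DTNB were added to start the reaction. Finally, TNB absorbance was monitored kinetically.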
AmpC detergent: inhibitors of E. coli AmpC beta-lactamase with detergent. AID 485294. AmpC hydrolysis of nitrocefin, absorbance 480 nm, 0.01% Triton. P00811. 370,000 tested, 0.041% active. Potency, µM (top dose mostly 114 µM), inactives show at the top dose activity change, negative = inhibition, hits mostly inhibitors;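 further: 0% = no-compound wells and -100% = no-enzyme wells; nearly all actives have a fitted effect of over 25% in size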
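20 mM phosphate pH 7.0 + 0.01% (detergent screen) or 0.0001% Triton X-100; 5.3 nM AmpC reagent; cpd preinc 15 min RT; nitrocefin (800 uM stock) to start; A480 q20 s × 4 min; Activity was normalised to no-enzyme and no-compound control wells.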
* marks the source's active call; other numbers are inactive results; ? = inconclusive; · = not tested or not shown; [ ] = dose if it differs, or a comment. The call rests on the fitted dose curve; in most records, active means well fitted curve in the direction sought with a large enough effect; inconclusive means small, poorly fitted or top-dose-only effect, or another doubt; inactive means no such curve, though single readings can be large; an effect the other way counts as inactive or inconclusive. Unless noted, on the % scale 0 is the no-effect control and ±100 the full control effect; potency means the concentration at half of the fitted maximal effect.

SMILES | AmpC inh no detg | FBPA Giardia inh | Sm TGR inh | AmpC detergent
O=S(=O)(N/N=C/c1ccc(N2CCOCC2)cc1)c1ccccc1 | -17.1% | -10.7% | 35.5µM* | 6.7%
O=C1N/C(=C/c2ccc(N3CCOCC3)o2)C(=O)N1c1cccc(Cl)c1 | -16.9%[2.29 µM] | -25.1% | 2.82µM* | -1.0%
COc1cc(C(Nc2ccccn2)c2ccc3ccc(C)nc3c2O)cc(OC)c1O (configuration not stated) | 49.9% | -4.7% | 0.355µM* | -7.1%
Cc1ccccc1N(Cc1cc(=O)[nH]c2ccccc12)C(=O)C(C)C | -6.2% | 3.9% | 23.2% | -0.7%
Cc1oc(/C=N/NS(=O)(=O)c2ccccc2)cc1Br | -7.8% | 2.0% | 0.112µM* | -1.6%
CCCCCN1C(C(=O)c2ccccc2)=C(NC(=O)c2ccccc2Cl)c2ccccc2S1(=O)=O | · | · | 3.1% | 30.7%
COc1ccccc1NC(=O)c1ccc2c(c1)C(=O)N(c1ccccc1OC)C2=O | 14.2% | 2.7% | 0.0% | 0.2%
COc1ccc(-c2nc(CS(=O)CC(=O)NCc3ccc4c(c3)OCO4)c(C)o2)cc1OC (configuration not stated) | 74.9% | 7.9% | 39.8µM* | -10.6%
Oc1ccc(NCc2ccccc2OCc2ccccc2F)cc1 | -42.4% | 12.6µM* | 20µM* | ?
COC(=O)C(NC(=O)CCc1nnc2ccc(N3CCCCC3)nn12)C(C)C (configuration not stated) | 25.9% | 19.1% | 15.6% | ?
Clc1cccc(C2Nc3cccc4cccc(c34)N2)c1 | -28.7% | -27.3% | 3.16µM* | 5.3%
Cc1cccc(NS(=O)(=O)c2csc(C(N)=O)c2)c1C | -26.1% | 3.8% | -0.5% | -3.3%
COC(=O)c1ccc(CSc2nc3scc(-c4cccs4)c3c(=O)[nH]2)o1 | 10µM* | -9.9% | ? | -10.3%
O=C(/C=C/c1ccco1)N/C(=C\c1ccccc1)C(=O)NCCc1nc2ccccc2[nH]1 | -29.8% | 5.4% | 50.1µM* | -4.6%
COc1ccccc1S(=O)Cc1ccc(C(=O)NCc2ccccc2Cl)o1 (configuration not stated) | 0.8% | 2.4% | 15.8µM* | -7.3%
COc1cccc(C#Cc2c(CO)[nH]c3ccccc23)c1 | -34.7% | · | 31.6µM* | 2.3%
Cc1ccc(N2/C(=N/c3nc(C)cc(C)n3)NC(=O)CC2C(=O)O)cc1 (configuration not stated) | 0.3% | -4.4% | -0.4% | 3.4%
c1coc(-c2nnc3sc(-c4cccs4)nn23)c1 | -32.9% | 1.0% | 17.8µM* | 4.6%
CCOc1ccccc1NC(=O)c1cc(S(=O)(=O)NCc2ccco2)ccc1F | -43.7% | · | 31.6µM* | 0.1%
N#Cc1ccc(C(=O)OCCCc2cc3ccccc3c(=O)o2)cc1 | -11.7% | · | 50.1µM* | 2.8%
O=C(CCC1CCCN(C(=O)C2(c3ccccc3)CC2)C1)N1CCN(c2ccccn2)CC1 (configuration not stated) | -13.5% | -3.2% | 5.8% | 1.6%
O=C(NC(=S)Nc1ccc(-c2ccc(CO)o2)cc1)c1cccs1 | 10µM* | -14.0% | 8.91µM* | 7.8%
Cc1cc(S(=O)(=O)Nc2noc3ccccc23)ccc1F | 8.3% | 20.4% | 13.6% | -4.8%
CCCCCCCCC(NC(=O)c1ccc(C#N)cc1)C(=O)NCCC (configuration not stated) | -13.3% | · | -26.1% | 2.9%
Cc1ccc(C)c(N(CC(=O)N/N=C/c2ccc(-c3ccc([N+](=O)[O-])cc3)o2)S(=O)(=O)c2ccccc2)c1 | -22.5% | 5.1% | -29.3% | -0.5%
SMILES | AmpC inh no detg | FBPA Giardia inh | Sm TGR inh | AmpC detergent
COc1cccc(CNC(=O)c2ccc(C)c(NC3=NC4CS(=O)(=O)CC4S3)c2)c1 (configuration not stated) | -8.8% | ? | -16.1% | -12.4%
O=C(CC1SC(N2CCCC2)=NC1=O)Nc1ccc(C(=O)N2CCN(c3cccc(Cl)c3)CC2)cc1 (configuration not stated) | 0.8% | · | -21.4% | 0.0%
O=C(CSc1ccccc1Cl)c1ccco1 | -29.4% | -8.6% | 44.7µM* | -16.5%
CCOC(=O)c1ccc(N2C(=O)CC(N3CCC(C(N)=O)(N4CCCCC4)CC3)C2=O)cc1 (configuration not stated) | -21.9% | 0.4% | 28.2µM* | -9.7%
COc1ccc(NC(=O)CC2(CC(=O)N3CCOCC3)CCCC2)cc1Cl | 39.2% | · | -7.5% | -2.2%
Fc1cc(Br)ccc1Nc1c2c(nc3nc(-c4cccs4)nn13)CCCC2 | · | · | -3.6% | 7.0%
CC(C)N(c1ccccc1)c1ccc(NC(=O)CCl)cc1 | -15.1% | 0.0% | 14.1µM* | -6.9%
C#CCOCCOCCOCCNc1nc(N2CCN(C(=O)CCCCCCCCCCNC(=O)[C@H](CO)n3cc(CCCCCN)nn3)CC2)nc(N2CCN(C(=O)CCCCCCCCCCNC(=O)[C@H](CCCN=C(N)N)n3cc(C[C@@H](C)CC)nn3)CC2)n1 | 269.0% | · | 44.7µM* | 3.8%
CC(=O)N(c1ccc(Br)cc1)C1C=CS(=O)(=O)C1 (configuration not stated) | ? | 2.5% | 4.8% | ?
CCN(CC)c1ccc(/C=C2\C(=N)N3N=C(CC(=O)N4CCOCC4)SC3=NC2=O)cc1 | -12.5% | · | -1.0% | -2.7%
CCc1ccccc1N(C(=O)c1ccco1)C(C(=O)NC1CCCC1)c1cccnc1 (configuration not stated) | 23.4% | -0.3% | -7.4% | -6.0%
O=C1CCC/C1=C\c1ccccc1 | -18.5%[11.4 µM] | 15.2% | 44.7µM* | -13.8%
Cc1cccc(NC(=O)CCN2C(=O)c3ccccc3S2(=O)=O)c1C | 0.5% | -0.2% | -0.9% | 3.3%
CCCCNC(=O)CCCN1C(=O)c2ccccc2Sc2ncccc21 | · | · | 2.0% | 12.0%
C/C=C\C=C/C(=O)Nc1cccc(C2=NOC3(C2)C[C@@H](C(N)=O)N(C(=O)COc2ccc(Cl)cc2)C3)c1 (some centres not stated) | 114.0% | -13.1% | 3.16µM* | -3.2%
Nc1c(N(Cc2ccco2)C(=O)COc2ccccc2Cl)c(=O)[nH]c(=O)n1Cc1ccccc1 | -17.4% | · | 50.1µM* | 0.7%
COc1cccc(NC(=O)N[C@@H](Cc2ccccc2)C(=O)O)c1 | 2.24µM* | 3.5% | -13.3% | 2.8%
Cc1cccc(/C=C2\CCC(C3CCCC3)C2=O)c1 (configuration not stated) | -28.7% | -1.2% | -11.2% | ?
COc1ccccc1NC(c1cccnc1)c1ccc2cccnc2c1O (configuration not stated) | -22.6% | ? | 0.0% | ?
CCC(=O)Nc1nc2c(s1)COc1ccccc1-2 | 2.82µM* | 0.3% | -0.6% | 3.5%
C[C@@H]1CN([C@@H](C)CO)C(=O)c2cc(NS(=O)(=O)c3cccs3)ccc2O[C@H]1CN(C)Cc1ccc(C(F)(F)F)cc1 | 207.2% | · | · | ·
O=C1NCCCCC1NC1CC(=O)N(c2ccccc2)C1=O (configuration not stated) | -22.1% | 1.5% | -29.8% | -5.3%
